Measurements as given in PubChem BioAssay (NCI).
The panel holds about 83,000 compounds, 20% with a hit somewhere; the sample as a whole holds those more often.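 Step 1: grow cells in 96-well plates. Step 2: add test compound at a single concentration. Step 3: incubate 48 h. Step 4: record percent growth.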 Unmarked numbers belong to inactive results. The source made the active and inactive calls. How the source made its calls: active means growth percent below 10; inactive means the rest.

Columns and labels:
Experiment in all cases: NCI-60 one-dose screen, 48 h (100 = growth as untreated, 0 = no growth, -100 = all killed)
NCI-H226 lung = details: 10 µM unless noted
HOP-62 NSCLC = details: 10 µM unless noted
NCI-H522 lung = details: 10 µM unless noted
MALME-3M melanoma = details: 10 µM unless noted
SK-MEL-28 melanoma = details: 10 µM unless noted
SK-MEL-2 melanoma = details: 10 µM unless noted
CCRF-CEM leukemia = details: 10 µM unless noted
SR leukemia = details: 10 µM
RPMI-8226 leukemia = details: 10 µM unless noted
OVCAR-4 ovarian = details: 10 µM unless noted
IGROV1 ovarian = details: 10 µM
BT-549 breast = details: 10 µM
HOP-92 NSCLC = details: 10 µM unless noted
K-562 leukemia = details: 10 µM unless noted
U251 CNS = details: 10 µM unless noted
LOX IMVI melanoma = details: 10 µM unless noted
EKVX NSCLC = details: 10 µM unless noted

Compound	growth (NCI-H226 lung) [%]	growth (HOP-62 NSCLC) [%]	growth (NCI-H522 lung)	growth (MALME-3M melanoma) [%]	growth (SK-MEL-28 melanoma) [%]	growth (SK-MEL-2 melanoma) [%]	growth (CCRF-CEM leukemia) [%]	growth (SR leukemia) [%]	growth (RPMI-8226 leukemia)	growth (OVCAR-4 ovarian) [%]	growth (IGROV1 ovarian) [%]	growth (BT-549 breast) [%]	growth (HOP-92 NSCLC) [%]	growth (K-562 leukemia) [%]	growth (U251 CNS) [%]	growth (LOX IMVI melanoma) [%]	growth (EKVX NSCLC) [%]
CC(=O)OC1CCC2(C)C(=CCC3C4CC(CN5CC5)C(=O)C4(C)CCC32)C1 (centres undefined)	97.7	121	-78.4% (active)	103	97.9	106	18.3	22.9	-17% (active)	83.1	89.2	96.9					
CCOC(=O)C1(c2ccccc2)CCN(CC(=O)c2ccc(NC(C)=O)cc2)CC1	107	99.9			124	89.2	99.3		88.3%				66.5	122	99.2	88.8	102
Oc1ccccc1OB(Oc1ccccc1O)N(CCCl)CCCl	101	104	-6.22% (active)	89.9	110	104		36.5	39.2%	96.8	52.4	49.4		96.2		89.4	
CNC(=O)O/N=C(/C)c1ccc(Cl)cc1	92.1	99.4	96.5%	101	105	97.2	96.3	90	96.3%	97.3		91.1		92.9		106	
